Several values for one entry are separate records, joined by “and”; a condition that tells them apart may be missing. Identical values can stand only once. More than one record can exist for a structure, and the calls need not agree. Activity calls are given as the source filed them. Unless noted, the call rests on the fitted dose curve; in most records, active means well fitted curve in the direction sought with a large enough effect in the repeat runs; inconclusive means weak or mixed curves; inactive means no such curve, though single readings can be large; an effect the other way counts as inactive or inconclusive.

A short description of test [1]: qHTS assay to identify small molecule antagonists of the glucocorticoid receptor (GR) signaling pathway - cell viability counter screen (AID 720693). Further: nearly all actives have a fitted effect of over 55% in size. Further: potency means the concentration at half of the fitted maximal effect. On the technique in general: In qHTS, concentration-response curves come from the screen itself.
Test [2] is described as follows: qHTS assay for identifying genotoxic compounds that show differential cytotoxicity against isogenic chicken DT40 cell lines with known DNA damage response pathways - wild type cell line (AID 743012). Further: nearly all actives have a fitted effect of over 60% in size. Further: potency means the concentration at half of the fitted maximal effect. The method, boiled down:
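Cytotoxicity in repair-proficient parental chicken DT40 cells serves as the comparator for Rad54/Ku70- and Rev3-deficient lines. Cells were exposed to compounds for 40 h at 37 C/5% CO2, and ATP-based luminescence (CellTiter-Glo) measured viability.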

Test [3] is described as follows: qHTS assay for identifying genotoxic compounds that show differential cytotoxicity against isogenic chicken DT40 cell lines with known DNA damage response pathways - Rev3 mutant cell line (AID 743014). Further: nearly all actives have a fitted effect of over 55% in size. Further: potency means the concentration at half of the fitted maximal effect.
Test [4] can be described thus: qHTS assay for identifying genotoxic compounds that show differential cytotoxicity against isogenic chicken DT40 cell lines with known DNA damage response pathways - Rad54/Ku70 mutant cell line (AID 743015). Further: nearly all actives have a fitted effect of over 60% in size. Further: potency means the concentration at half of the fitted maximal effect.
A short description of test [5]: qHTS assay to identify small molecule antagonists of the androgen receptor (AR) signaling pathway - cell viability counter screen (AID 743033; further: nearly all actives have a fitted effect of over 45% in size; further: potency means the concentration at half of the fitted maximal effect).
The nature of test [6]: qHTS assay to identify small molecule antagonists of the androgen receptor (AR) signaling pathway using the MDA cell line - cell viability counter screen (AID 743041; further: nearly all actives have a fitted effect of over 45% in size; further: potency means the concentration at half of the fitted maximal effect). In a few lines: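 Cytotoxicity counter screen: MDA-kb2 AR-luc cells, compound + R1881, 16 h, 37C, 0% CO2; CellTiter-Fluor added at 15.5 h, fluorescence read after 30 min.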
A short description of test [7]: qHTS assay to identify small molecule antagonists of the thyroid receptor (TR) signaling pathway - cell viability counter screen (AID 743064). Further: nearly all actives have a fitted effect of over 50% in size. Further: potency means the concentration at half of the fitted maximal effect. In a few lines:
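Viability of T3-stimulated (1 nM final) GH3.TRE-Luc cells is measured by CellTiter-Fluor fluorescence after 23.5 h compound exposure at 37 °C plus 30 min reagent incubation.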

A short description of test [8]: qHTS assay to identify small molecule antagonists of the thyroid receptor (TR) signaling pathway (AID 743065). Further: nearly all actives have a fitted effect of over 55% in size. Further: potency means the concentration at half of the fitted maximal effect. In a few lines:
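GH3.TRE-Luc rat pituitary cells (two TREs driving luciferase) were dosed with compound, then stimulated with 1 nM T3 (final) for 23.5 h at 37 C. ONE-Glo luminescence was the read-out, with CellTiter-Fluor fluorescence as the cytotoxicity counter-screen.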

In test [9] the test system is thyroid hormone receptor (rat, GH3 cells). Briefly: qHTS assay to identify small molecule agonists of the thyroid receptor (TR) signaling pathway (AID 743066; calls by dose curve).
The target of test [10] is Estrogen receptor (Homo sapiens) (UniProt P03372). In words: qHTS assay to identify small molecule antagonists of the estrogen receptor alpha (ER-alpha) signaling pathway (AID 743069; active means well fitted curve in the direction sought with a large enough effect in the signal ratio in the repeat runs, not every such curve was filed as active; inconclusive means weak or mixed curves, or effect the other way; inactive means no such curve, though single readings can be large or run the other way; the % refers to the signal ratio; further: potency means the concentration at half of the fitted maximal effect). In a few lines:
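Beta-lactamase FRET fluorescence is read after 2 hr at room temperature with LiveBLAzer B/G substrate. Before that, ER-alpha-bla HEK293 cells sit 4 hr after plating, then receive compound plus 17beta-estradiol and incubate 18 hr at 37C.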

The nature of test [11]: qHTS assay to identify small molecule antagonists of the estrogen receptor alpha (ER-alpha) signaling pathway - cell viability counter screen (AID 743074; calls by dose curve;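 further: HEK293 cells carrying ER-alpha-UAS-bla reporter stimulated with 17beta-estradiol; nearly all actives have a fitted effect of over 45% in size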).
In test [12] the target is Estrogen receptor (Homo sapiens) (UniProt P03372). In words: qHTS assay to identify small molecule agonists of the estrogen receptor alpha (ER-alpha) signaling pathway (AID 743075; calls by dose curve;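 further: HEK293 GripTite cells with ER-alpha and UAS-driven beta-lactamase reporter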; further: potency means the concentration at half of the fitted maximal effect).
Test [13] shares this target. Briefly: qHTS assay to identify small molecule agonists of the estrogen receptor alpha (ER-alpha) signaling pathway using the BG1 cell line (AID 743079). Further: nearly all actives have a fitted effect of over 20% in size. Further: potency means the concentration at half of the fitted maximal effect. The conditions noted are these: BG1Luc4E2 cells, ERE-luciferase agonist, 22 h; activation: at 70.3 µM (top of the series) unless noted.
Test [14] in a line: qHTS assay to identify small molecule antagonists of the estrogen receptor alpha (ER-alpha) signaling pathway using the BG1 cell line (AID 743080; calls by dose curve;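 further: BG1 cells stimulated with 17beta-estradiol alongside compound; nearly all actives have a fitted effect of over 25% in size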). In a few lines:
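BG1-Luc-4E2 cells (endogenous full-length ER-alpha, 4xERE luciferase) hormone-starved 5 days in charcoal-stripped FBS, plated 4,000/well for 24 h, then compound plus 17beta-estradiol for 21.5 h at 37 C; ONE-Glo luminescence read.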

Test [15] is described as follows: qHTS assay to identify small molecule antagonists of the estrogen receptor alpha (ER-alpha) signaling pathway using the BG1 cell line - cell viability counter screen (AID 743081).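 Further: compound given together with 17beta-estradiol as the ER stimulus; nearly all actives have a fitted effect of over 45% in size.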 Further: potency means the concentration at half of the fitted maximal effect.
A further test deals with Aromatase (Homo sapiens) (UniProt P11511). In words: qHTS assay to identify aromatase inhibitors (AID 743083). Further: nearly all actives have a fitted effect of over 55% in size. Further: potency means the concentration at half of the fitted maximal effect.
Test [16] has as its target Androgen receptor (Homo sapiens) (UniProt P10275). Briefly: qHTS assay to identify small molecule antagonists of the androgen receptor (AR) signaling pathway (AID 743035; active means well fitted inhibition curve with a large enough effect in the signal ratio in the repeat runs, not every such curve was filed as active; inconclusive means weak or mixed curves, or effect the other way; inactive means no such curve, though single readings can be large or run the other way; the % refers to the signal ratio). The method, boiled down:
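Steps: seed AR-UAS-bla GripTite HEK293 cells, incubate 4 h at 37C; pin in test compound, then add agonist R1881; incubate 16 h at 37C; add LiveBLAzer B/G FRET substrate, 2 h at room temperature; read fluorescence.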

Test [17] shares this target. Briefly: qHTS assay to identify small molecule agonists of the androgen receptor (AR) signaling pathway (AID 743036; active means well fitted activation curve with a large enough effect in the signal ratio in the repeat runs, with a control signal flat, not every such curve was filed as active; inconclusive means weak or mixed curves, or effect the other way; inactive means no such curve, though single readings can be large or run the other way; the % refers to the signal ratio). The method, boiled down:
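Screening used 2,000 AR-bla HEK293 cells per well, treated 16 h at 37C with test compounds in DMSO alongside positive and DMSO-only controls; beta-lactamase activity was then read by LiveBLAzer B/G FRET fluorescence after 2 h at room temperature.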

Test [18] shares this target. In words: qHTS assay to identify small molecule agonists of the androgen receptor (AR) signaling pathway using the MDA cell line (AID 743040; further: nearly all actives have a fitted effect of over 20% in size). The conditions noted are these: MDA-kb2 AR-luc cells, MMTV luciferase, 16 h; at 70.3 µM (top of the series); stronger effect = higher value. The method, boiled down: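 Luciferase read-out, ONE-Glo, 30 min RT. Cells: MDA-kb2 AR-luc, MMTV promoter with AR and GR response elements. Compound exposure 16 h, 37C, 0% CO2, after 5 h pre-incubation. qHTS agonist mode.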

Test [19] has the same target. In words: qHTS assay to identify small molecule antagonists of the androgen receptor (AR) signaling pathway using the MDA cell line (AID 743042; further: nearly all actives have a fitted effect of over 55% in size; further: potency means the concentration at half of the fitted maximal effect). In a few lines:
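MDA-kb2 breast carcinoma cells carrying MMTV-luciferase (AR/GR responsive) were co-treated with compounds and the agonist R1881 for 16 h at 37C. Inhibition read as ONE-Glo luminescence; CellTiter-Fluor fluorescence measured in parallel for cytotoxicity.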
On the % scale 0 is the no-effect control and ±100 the full control effect.

Chain of Aromatase (Homo sapiens) (P11511 whole entry, looked up): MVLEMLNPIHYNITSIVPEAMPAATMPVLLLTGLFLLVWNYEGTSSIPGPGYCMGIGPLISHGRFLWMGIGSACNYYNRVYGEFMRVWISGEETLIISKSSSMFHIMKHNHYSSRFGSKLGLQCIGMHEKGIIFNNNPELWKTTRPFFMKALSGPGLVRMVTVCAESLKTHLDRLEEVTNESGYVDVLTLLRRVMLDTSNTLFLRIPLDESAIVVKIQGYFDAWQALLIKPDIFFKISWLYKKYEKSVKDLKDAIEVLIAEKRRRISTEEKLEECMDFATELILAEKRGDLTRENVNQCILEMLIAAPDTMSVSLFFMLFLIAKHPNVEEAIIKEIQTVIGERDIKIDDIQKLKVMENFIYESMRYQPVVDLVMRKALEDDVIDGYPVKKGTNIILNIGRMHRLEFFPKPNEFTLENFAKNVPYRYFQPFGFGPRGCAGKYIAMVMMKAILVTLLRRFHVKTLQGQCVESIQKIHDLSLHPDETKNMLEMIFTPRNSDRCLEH
Chain of Androgen receptor (Homo sapiens) (P10275 whole entry, looked up): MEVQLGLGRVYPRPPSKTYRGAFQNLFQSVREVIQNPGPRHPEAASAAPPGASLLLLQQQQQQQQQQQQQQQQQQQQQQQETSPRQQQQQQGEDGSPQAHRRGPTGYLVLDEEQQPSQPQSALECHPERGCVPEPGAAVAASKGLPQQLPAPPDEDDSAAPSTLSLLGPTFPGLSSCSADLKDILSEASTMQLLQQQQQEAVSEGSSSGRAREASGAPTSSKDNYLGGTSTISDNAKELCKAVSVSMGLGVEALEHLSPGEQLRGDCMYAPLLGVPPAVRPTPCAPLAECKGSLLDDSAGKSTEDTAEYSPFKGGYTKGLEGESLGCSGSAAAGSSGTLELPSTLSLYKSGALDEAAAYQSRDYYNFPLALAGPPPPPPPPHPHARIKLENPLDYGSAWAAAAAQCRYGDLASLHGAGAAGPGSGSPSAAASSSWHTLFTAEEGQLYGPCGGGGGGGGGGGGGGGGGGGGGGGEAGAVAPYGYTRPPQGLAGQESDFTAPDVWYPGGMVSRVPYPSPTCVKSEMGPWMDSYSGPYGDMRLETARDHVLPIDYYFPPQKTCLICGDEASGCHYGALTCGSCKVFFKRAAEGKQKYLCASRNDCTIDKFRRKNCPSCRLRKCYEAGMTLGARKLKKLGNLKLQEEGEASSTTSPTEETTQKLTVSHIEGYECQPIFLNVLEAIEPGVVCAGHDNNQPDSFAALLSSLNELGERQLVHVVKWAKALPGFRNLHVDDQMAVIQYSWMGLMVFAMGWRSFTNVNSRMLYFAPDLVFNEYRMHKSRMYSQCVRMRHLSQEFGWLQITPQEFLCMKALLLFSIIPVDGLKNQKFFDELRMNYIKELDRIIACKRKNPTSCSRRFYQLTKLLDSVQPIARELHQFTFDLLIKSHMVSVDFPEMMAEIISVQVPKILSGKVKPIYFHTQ
Chain of Estrogen receptor (Homo sapiens) (P03372 whole entry, looked up): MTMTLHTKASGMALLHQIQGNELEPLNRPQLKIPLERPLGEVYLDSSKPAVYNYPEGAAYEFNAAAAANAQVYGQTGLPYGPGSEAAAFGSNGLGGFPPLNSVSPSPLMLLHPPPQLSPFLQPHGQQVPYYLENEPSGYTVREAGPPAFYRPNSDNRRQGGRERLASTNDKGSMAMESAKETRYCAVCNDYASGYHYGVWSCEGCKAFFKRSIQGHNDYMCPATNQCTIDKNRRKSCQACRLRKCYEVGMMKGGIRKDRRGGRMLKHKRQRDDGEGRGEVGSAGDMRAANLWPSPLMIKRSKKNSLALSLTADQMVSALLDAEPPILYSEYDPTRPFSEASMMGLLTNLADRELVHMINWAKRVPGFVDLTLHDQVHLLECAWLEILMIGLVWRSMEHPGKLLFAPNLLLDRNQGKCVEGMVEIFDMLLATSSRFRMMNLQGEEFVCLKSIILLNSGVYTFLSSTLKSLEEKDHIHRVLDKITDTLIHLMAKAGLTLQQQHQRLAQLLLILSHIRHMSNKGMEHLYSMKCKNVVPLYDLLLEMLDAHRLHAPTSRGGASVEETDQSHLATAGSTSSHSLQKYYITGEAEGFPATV

In the case of `Clc1ccc(C(Cl)(Cl)Cl)cc1`, the Potency entry in [1], in test [2], in test [3], in test [4], in test [5] and in test [6] was “inactive” in each case. In addition, the Potency result in test [7], in test [8], in test [9], in test [10], in [11] and in [12] was “inactive” each time. Also, the Potency entry (in test [14]; in test [15]; with Aromatase (Homo sapiens)) was “inactive” each time. Further, in [13], the Potency result is “inactive and 30.6 µM (active)”.
On to `O=NN(c1ccccc1)c1ccccc1`, for which the Potency entry in test [1], in test [2], in test [3], in test [4], in test [5] and in [6] was “inactive” in each case. Further, the Potency entry in [7], in test [8], in test [9], in test [10], in test [11] and in [14] was “inactive” in each case. For the same molecule, the Potency result (in [15]; with Aromatase (Homo sapiens)) was “inactive” throughout. In addition, the Potency in test [12] is 53.7 µM [inconclusive] (active) and inactive; in test [13] it was 47.4 µM (active).
Take `CC[n+]1c(-c2ccccc2)c2cc(N)ccc2c2ccc(N)cc21`: the Potency is 16.9 µM (active) and 19 µM (active) and 13.7 µM (active) in test [1]; 211 nM (active) and 531 nM (active) and 171 nM (active) in test [2]; 376 nM (active) and 841 nM (active) and 96.4 nM (active) in [3]; 298 nM (active) and 750 nM (active) and 85.9 nM (active) in [4]; 12 µM (active) and 4.88 µM (active) in test [5]; 13.3 µM (active) and 26.6 µM (active) and 30.5 µM (active) in [6]. In addition, the Potency entry in test [7] was “inactive and 54.2 µM (active)”; in test [8], 23.7 µM (active) and 27.2 µM (active); in test [10] it was 26.8 µM [inconclusive] (active) and 30.8 µM [inconclusive] (active); in [12], 4.25 µM [inconclusive] (active) and 19 µM [inconclusive] (active) and 5.47 µM [inconclusive] (active); in test [15], 54.2 µM (active); with Aromatase (Homo sapiens), 18.8 µM (active) and 26.6 µM (active) and 12.1 µM (active). Besides, the Potency entry in test [9], in test [11], in [13] and in [14] was “inactive” throughout.
In the case of `COP(=S)(OC)Oc1ccc(S(=O)(=O)N(C)C)cc1`, the Potency entry in test [1], in [5], in test [16], in [17], in test [6] and in test [7] was “inactive” each time. Also, the Potency result in test [9], in [10], in test [11], in test [12], in test [13] and in test [14] was “inactive” each time. Also, in test [15], the Potency entry was “inactive”. For the same molecule, the Potency in test [2] was 19.3 µM (active); in [3] it was “inactive and 24.3 µM (active)”; in test [4], “inactive and 34.4 µM (active)”; in test [19], “inactive and 61.1 µM (active)”; in the test with Aromatase (Homo sapiens), “inactive and 61.1 µM (active)”. In addition, the activity change in [18] is -0.992% (inactive) and -9.46% (inactive).
Consider `CCC/C=N/O`, for which the Potency entry in [1], in [2], in test [3], in [4], in test [5] and in test [6] was “inactive” each time. Besides, the Potency entry in [7], in [8], in test [9], in test [10], in test [11] and in test [12] was “inactive” each time. For the same molecule, the Potency entry (in test [13]; in [14]; in [15]; with Aromatase (Homo sapiens)) was “inactive” in each case.
Turning to `CS(=O)(=O)NC(=O)c1cc(Oc2ccc(C(F)(F)F)cc2Cl)ccc1[N+](=O)[O-]`, the Potency entry in test [1], in test [2], in [3], in [4], in test [5] and in test [6] was “inactive” in each case. Further, the Potency result (in test [7]; in test [8]; in test [9]; in test [11]; in [15]; with Aromatase (Homo sapiens)) was “inactive” in each case.

The values above are taken from PubChem BioAssay (Tox21).
